# Laboratory results: the supplement of paper PMC10849652
# Of roughly 8,800 targets only a part is listed; those with a hit were picked by preference. About 0.5% of all pairs of compound and target were hits.
# Compound: COc1cc(Nc2ncc3c(n2)-c2ccc(Cl)cc2C(c2c(F)cccc2OC)=NC3)ccc1C(=O)O [alisertib]
# Assay: log2 fold change, soluble protein after heating vs DMSO (PISA); higher = thermal stabilisation; K562 lysate, 10 uM; active = over 0.2 and 3.5 SD of the protein, either way, in both replicates (recomputed)
# Outline: (§1)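 Log-two fold change in thermal stability relative to solvent controls is reported from duplicates. For each sample, crude K562 extract from dounce-homogenised pellets in PBS pH 7.4 with 1 mM MgCl2, at 1 mg/mL protein, was treated with 10 μM compound for 30 min. Aliquots heated for 3 min across 48°C-58°C were pooled, brought to 0.5% NP-40 at 4°C and cleared at 21,000xg for 90 min. The supernatant was quantified by TMTpro 16plex LC-MS/MS with channel sums equalised.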
# UniProt Q14746, sequence (Q14746 whole entry, looked up): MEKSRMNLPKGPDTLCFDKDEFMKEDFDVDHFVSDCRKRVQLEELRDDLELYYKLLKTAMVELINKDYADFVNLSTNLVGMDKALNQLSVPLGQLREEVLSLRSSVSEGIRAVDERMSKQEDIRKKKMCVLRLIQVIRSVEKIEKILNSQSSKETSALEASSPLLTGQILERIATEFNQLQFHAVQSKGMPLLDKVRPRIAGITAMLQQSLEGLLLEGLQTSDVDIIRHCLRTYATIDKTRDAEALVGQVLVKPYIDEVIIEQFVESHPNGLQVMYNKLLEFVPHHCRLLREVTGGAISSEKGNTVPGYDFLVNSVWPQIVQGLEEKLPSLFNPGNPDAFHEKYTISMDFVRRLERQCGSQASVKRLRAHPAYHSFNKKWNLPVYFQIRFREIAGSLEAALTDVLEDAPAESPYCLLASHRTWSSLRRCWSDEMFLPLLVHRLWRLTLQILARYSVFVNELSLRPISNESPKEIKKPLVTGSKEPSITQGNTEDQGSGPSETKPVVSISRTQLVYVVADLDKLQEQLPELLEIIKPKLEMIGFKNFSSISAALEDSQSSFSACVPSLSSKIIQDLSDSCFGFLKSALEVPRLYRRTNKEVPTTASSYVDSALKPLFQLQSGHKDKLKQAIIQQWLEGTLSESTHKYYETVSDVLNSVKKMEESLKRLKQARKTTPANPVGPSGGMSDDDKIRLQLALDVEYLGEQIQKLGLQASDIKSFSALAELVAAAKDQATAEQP
# UniProt Q9BY43, sequence (Q9BY43 whole entry, looked up): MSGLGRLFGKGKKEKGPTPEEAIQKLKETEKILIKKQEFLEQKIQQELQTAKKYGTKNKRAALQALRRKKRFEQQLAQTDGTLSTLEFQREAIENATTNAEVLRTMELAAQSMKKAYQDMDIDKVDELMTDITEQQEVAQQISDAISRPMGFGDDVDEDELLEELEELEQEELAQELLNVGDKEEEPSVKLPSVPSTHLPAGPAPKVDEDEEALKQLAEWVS
# UniProt Q7Z401, sequence (Q7Z401 whole entry, looked up): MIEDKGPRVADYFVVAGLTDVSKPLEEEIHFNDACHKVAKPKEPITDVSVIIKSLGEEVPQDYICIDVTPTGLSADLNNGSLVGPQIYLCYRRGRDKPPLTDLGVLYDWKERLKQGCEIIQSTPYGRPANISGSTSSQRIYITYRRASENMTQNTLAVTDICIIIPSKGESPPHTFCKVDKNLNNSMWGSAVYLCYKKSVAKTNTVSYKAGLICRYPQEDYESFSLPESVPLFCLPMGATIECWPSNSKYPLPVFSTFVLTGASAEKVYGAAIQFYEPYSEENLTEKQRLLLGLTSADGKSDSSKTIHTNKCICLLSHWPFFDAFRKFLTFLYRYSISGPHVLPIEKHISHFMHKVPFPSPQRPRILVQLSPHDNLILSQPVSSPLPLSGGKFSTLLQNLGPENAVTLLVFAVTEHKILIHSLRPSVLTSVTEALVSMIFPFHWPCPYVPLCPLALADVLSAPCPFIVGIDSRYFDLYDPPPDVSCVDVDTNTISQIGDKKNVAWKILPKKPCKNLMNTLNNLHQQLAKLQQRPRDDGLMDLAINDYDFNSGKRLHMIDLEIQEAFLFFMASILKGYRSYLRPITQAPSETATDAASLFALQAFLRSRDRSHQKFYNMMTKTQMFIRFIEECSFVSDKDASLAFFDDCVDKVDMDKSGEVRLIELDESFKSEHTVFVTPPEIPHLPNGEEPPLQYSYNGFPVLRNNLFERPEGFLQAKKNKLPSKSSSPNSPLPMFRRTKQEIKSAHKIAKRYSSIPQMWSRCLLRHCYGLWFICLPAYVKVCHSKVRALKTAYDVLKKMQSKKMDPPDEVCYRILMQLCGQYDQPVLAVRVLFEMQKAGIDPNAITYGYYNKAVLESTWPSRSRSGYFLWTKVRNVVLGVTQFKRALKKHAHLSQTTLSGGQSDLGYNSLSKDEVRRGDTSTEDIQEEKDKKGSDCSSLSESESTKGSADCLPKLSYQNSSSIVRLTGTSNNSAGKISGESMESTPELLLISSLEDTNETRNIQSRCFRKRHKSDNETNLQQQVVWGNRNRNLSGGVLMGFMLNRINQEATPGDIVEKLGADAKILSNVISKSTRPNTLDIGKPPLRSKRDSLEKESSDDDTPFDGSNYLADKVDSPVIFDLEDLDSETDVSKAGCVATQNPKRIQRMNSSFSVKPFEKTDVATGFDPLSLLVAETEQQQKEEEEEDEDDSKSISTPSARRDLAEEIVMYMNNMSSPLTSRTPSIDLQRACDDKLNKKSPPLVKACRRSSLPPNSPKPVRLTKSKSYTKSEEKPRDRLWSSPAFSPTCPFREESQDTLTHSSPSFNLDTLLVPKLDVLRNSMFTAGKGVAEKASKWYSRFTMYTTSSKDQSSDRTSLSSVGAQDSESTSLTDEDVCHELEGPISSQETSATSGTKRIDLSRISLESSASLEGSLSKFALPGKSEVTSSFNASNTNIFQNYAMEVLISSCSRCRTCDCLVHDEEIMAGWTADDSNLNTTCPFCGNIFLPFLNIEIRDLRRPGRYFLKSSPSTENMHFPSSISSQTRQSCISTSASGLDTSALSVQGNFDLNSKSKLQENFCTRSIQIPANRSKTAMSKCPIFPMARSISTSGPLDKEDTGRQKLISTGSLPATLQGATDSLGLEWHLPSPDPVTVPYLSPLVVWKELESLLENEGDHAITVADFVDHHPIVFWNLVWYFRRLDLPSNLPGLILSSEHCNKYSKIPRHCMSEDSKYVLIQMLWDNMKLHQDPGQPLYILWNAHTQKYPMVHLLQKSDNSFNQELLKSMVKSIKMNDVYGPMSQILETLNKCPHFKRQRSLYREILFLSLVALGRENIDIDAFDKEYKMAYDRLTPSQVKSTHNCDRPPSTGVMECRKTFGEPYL
# UniProt Q8TDD1, sequence (Q8TDD1 whole entry, looked up): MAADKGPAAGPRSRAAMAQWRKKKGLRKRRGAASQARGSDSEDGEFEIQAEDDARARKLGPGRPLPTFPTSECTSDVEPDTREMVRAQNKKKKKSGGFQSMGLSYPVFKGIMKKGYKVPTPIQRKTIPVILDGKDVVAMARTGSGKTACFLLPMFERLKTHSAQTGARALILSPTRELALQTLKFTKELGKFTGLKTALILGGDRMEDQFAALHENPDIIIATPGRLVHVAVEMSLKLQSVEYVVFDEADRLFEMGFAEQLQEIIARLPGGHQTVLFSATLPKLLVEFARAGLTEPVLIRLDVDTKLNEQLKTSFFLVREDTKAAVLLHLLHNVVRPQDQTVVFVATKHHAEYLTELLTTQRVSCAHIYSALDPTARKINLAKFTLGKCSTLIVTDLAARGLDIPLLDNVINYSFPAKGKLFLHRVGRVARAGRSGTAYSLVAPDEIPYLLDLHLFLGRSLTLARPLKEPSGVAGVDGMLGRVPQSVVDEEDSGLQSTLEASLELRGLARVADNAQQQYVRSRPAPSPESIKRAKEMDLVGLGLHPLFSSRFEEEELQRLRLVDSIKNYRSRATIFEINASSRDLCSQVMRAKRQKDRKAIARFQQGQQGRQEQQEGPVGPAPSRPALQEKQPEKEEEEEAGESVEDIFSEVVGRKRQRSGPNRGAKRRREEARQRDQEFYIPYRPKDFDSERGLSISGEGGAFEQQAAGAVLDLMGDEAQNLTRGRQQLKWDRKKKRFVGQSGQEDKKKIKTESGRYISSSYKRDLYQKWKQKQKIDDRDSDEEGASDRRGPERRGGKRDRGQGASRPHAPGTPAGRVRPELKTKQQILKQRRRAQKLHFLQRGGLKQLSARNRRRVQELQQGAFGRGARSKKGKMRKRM
# UniProt P50570, sequence (P50570 whole entry, looked up): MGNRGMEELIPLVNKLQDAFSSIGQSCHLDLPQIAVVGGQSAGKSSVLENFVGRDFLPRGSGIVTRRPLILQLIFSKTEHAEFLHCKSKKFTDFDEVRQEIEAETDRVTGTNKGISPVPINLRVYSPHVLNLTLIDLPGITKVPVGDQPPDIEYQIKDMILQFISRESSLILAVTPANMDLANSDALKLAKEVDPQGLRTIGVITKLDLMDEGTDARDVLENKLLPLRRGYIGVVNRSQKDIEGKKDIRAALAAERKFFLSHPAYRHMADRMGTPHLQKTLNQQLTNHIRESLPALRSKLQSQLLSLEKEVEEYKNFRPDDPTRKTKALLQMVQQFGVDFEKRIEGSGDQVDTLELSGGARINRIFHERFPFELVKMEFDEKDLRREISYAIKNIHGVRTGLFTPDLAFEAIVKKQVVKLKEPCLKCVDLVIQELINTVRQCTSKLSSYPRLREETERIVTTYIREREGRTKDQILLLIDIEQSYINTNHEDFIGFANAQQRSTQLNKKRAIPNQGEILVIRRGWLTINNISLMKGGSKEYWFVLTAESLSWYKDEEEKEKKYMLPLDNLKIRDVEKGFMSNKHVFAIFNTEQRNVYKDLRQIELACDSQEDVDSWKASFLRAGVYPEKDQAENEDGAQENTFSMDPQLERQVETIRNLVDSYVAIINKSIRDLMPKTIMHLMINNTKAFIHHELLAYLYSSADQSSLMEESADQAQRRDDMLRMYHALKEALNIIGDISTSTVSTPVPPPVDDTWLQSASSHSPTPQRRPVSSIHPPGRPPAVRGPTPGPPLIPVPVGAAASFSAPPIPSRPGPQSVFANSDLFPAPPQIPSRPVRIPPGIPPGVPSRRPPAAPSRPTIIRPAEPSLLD
# UniProt P00374, sequence (P00374 whole entry, looked up): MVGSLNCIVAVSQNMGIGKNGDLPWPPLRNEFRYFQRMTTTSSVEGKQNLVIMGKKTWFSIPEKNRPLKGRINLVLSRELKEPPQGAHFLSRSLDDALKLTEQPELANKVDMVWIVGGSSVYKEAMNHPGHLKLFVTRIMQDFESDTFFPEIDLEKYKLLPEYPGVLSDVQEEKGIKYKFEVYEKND
# UniProt Q99766, sequence (Q99766 whole entry, looked up): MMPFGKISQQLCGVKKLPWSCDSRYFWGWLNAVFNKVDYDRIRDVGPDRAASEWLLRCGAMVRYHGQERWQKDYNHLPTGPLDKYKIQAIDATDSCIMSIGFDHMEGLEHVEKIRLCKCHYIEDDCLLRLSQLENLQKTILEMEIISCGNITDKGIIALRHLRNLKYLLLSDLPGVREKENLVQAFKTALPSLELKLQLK
# UniProt P24311, sequence (P24311 whole entry, looked up): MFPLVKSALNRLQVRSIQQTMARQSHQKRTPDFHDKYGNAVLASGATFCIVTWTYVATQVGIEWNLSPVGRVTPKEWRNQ
row,Target,log2 fold change
1,CUX1 isoform 3 (UniProt P39880),0.067 (inactive)
2,"CLUH, A0A494C0R8",-0.05 (inactive)
3,DENND4A isoform 2 (UniProt Q7Z401),-0.018 (inactive)
4,DNM2 (UniProt P50570),0.014 (inactive)
5,DAZAP1 (UniProt Q96EP5),0.009 (inactive)
6,DIAPH1 (UniProt H9KV28),-0.012 (inactive)
7,DNAAF5 (UniProt Q86Y56),0.038 (inactive)
8,CLPB isoform 2 (UniProt Q9H078),0.001 (inactive)
9,DNAH5 (UniProt Q8TE73),-0.029 (inactive)
10,DPH5 isoform 5 (UniProt Q9H2P9),-0.045 (inactive)
11,DAPK1 isoform 3 (UniProt P53355),0.051 (inactive)
12,COX7B (UniProt P24311),0.028 (inactive)
13,CIP2A (UniProt Q8TCG1),-0.004 (inactive)
14,DNA2 (UniProt P51530),-0.007 (inactive)
15,COG2 (UniProt Q14746),0.021 (inactive)
16,DCP1A (UniProt Q9NPI6),-0.074 (inactive)

row,Target,log2 fold change
1,CSNK1E (UniProt P49674),-0.034 (inactive)
2,DMAC2L (UniProt Q99766),0.074 (inactive)
3,DENND1B (UniProt Q6P3S1),-0.146 (inactive)
4,COG6 (UniProt Q9Y2V7),0.016 (inactive)
5,CORO7 (UniProt P57737),0.259 (inactive)
6,DHFR (UniProt P00374),0.017 (inactive)
7,CHMP4A isoform 2 (UniProt Q9BY43),0.028 (inactive)
8,DDX39A (UniProt O00148),-0.026 (inactive)
9,DCTN1 isoform 4 (UniProt Q14203),0.107 (inactive)
10,CMBL (UniProt Q96DG6),0.001 (inactive)
11,DBF4 (UniProt Q9UBU7),-0.028 (inactive)
12,DHRS11 (UniProt Q6UWP2),-0.074 (inactive)
13,DDX54 isoform 2 (UniProt Q8TDD1),0.023 (inactive)
14,CNTN4 (UniProt Q8IWV2),-0.074 (inactive)
15,CSTF2 (UniProt P33240),0.03 (inactive)

# Compound: COc1cc2nc(-c3cc(F)ccc3O)nc(N[C@@H]3CNC[C@H]3C(C)(C)O)c2cc1OC
# Assay: as above
# Outline: as §1
row,Target,log2 fold change
1,CUX1 isoform 3 (UniProt P39880),-0.042 (inactive)
2,"CLUH, A0A494C0R8",0.005 (inactive)
3,CUX1 isoform 2 (UniProt Q13948),0.071 (inactive)
4,DENND4A isoform 2 (UniProt Q7Z401),0.17 (inactive)
5,DNM2 (UniProt P50570),-0.02 (inactive)
6,DAZAP1 (UniProt Q96EP5),-0.004 (inactive)
7,DIAPH1 (UniProt H9KV28),0.026 (inactive)
8,DNAAF5 (UniProt Q86Y56),0.012 (inactive)
9,DDAH1 (UniProt O94760),0.003 (inactive)
10,CNOT4 isoform 9 (UniProt O95628),0.002 (inactive)
11,CLPB isoform 2 (UniProt Q9H078),-0.036 (inactive)
12,DNAH5 (UniProt Q8TE73),-0.019 (inactive)
13,DPH5 isoform 5 (UniProt Q9H2P9),-0.018 (inactive)
14,DAPK1 isoform 3 (UniProt P53355),0.063 (inactive)
15,COX7B (UniProt P24311),0.018 (inactive)
16,CIP2A (UniProt Q8TCG1),-0.014 (inactive)

row,Target,log2 fold change
1,COG2 (UniProt Q14746),-0.022 (inactive)
2,DCP1A (UniProt Q9NPI6),0.026 (inactive)
3,CSNK1E (UniProt P49674),0.048 (inactive)
4,DMAC2L (UniProt Q99766),0.031 (inactive)
5,DENND1B (UniProt Q6P3S1),-0.226 (inactive)
6,COG6 (UniProt Q9Y2V7),-0.017 (inactive)
7,DHFR (UniProt P00374),-0.192 (inactive)
8,CHMP4A isoform 2 (UniProt Q9BY43),0.043 (inactive)
9,DDX39A (UniProt O00148),0.004 (inactive)
10,DCTN1 isoform 4 (UniProt Q14203),-0.05 (inactive)
11,CMBL (UniProt Q96DG6),0.038 (inactive)
12,DHRS11 (UniProt Q6UWP2),0.031 (inactive)
13,DDX54 isoform 2 (UniProt Q8TDD1),0.006 (inactive)
14,CNTN4 (UniProt Q8IWV2),0.03 (inactive)
15,CNNM2 (UniProt Q9H8M5),-0.003 (inactive)
16,CSTF2 (UniProt P33240),0.011 (inactive)

# Compound: COc1cc2ncnc(Nc3ccc(F)c(Cl)c3)c2cc1OCCCN1CCOCC1 [gefitinib]
# Assay: as above
# Outline: as §1
row,Target,log2 fold change
1,CUX1 isoform 3 (UniProt P39880),0.014 (inactive)
2,"CLUH, A0A494C0R8",0.138 (inactive)
3,DENND4A isoform 2 (UniProt Q7Z401),-0.041 (inactive)
4,DNM2 (UniProt P50570),0.006 (inactive)
5,DAZAP1 (UniProt Q96EP5),0.034 (inactive)
6,DIAPH1 (UniProt H9KV28),-0.005 (inactive)
7,DNAAF5 (UniProt Q86Y56),-0.018 (inactive)
8,CLPB isoform 2 (UniProt Q9H078),0.034 (inactive)
9,DNAH5 (UniProt Q8TE73),0.052 (inactive)
10,DPH5 isoform 5 (UniProt Q9H2P9),0.04 (inactive)
11,DAPK1 isoform 3 (UniProt P53355),0.139 (inactive)
12,COX7B (UniProt P24311),-0.139 (inactive)
13,CIP2A (UniProt Q8TCG1),-0.018 (inactive)
14,DNA2 (UniProt P51530),0.036 (inactive)
15,COG2 (UniProt Q14746),-0.039 (inactive)
16,DCP1A (UniProt Q9NPI6),0.022 (inactive)

row,Target,log2 fold change
1,CSNK1E (UniProt P49674),0.012 (inactive)
2,DMAC2L (UniProt Q99766),0.061 (inactive)
3,DENND1B (UniProt Q6P3S1),-0.102 (inactive)
4,COG6 (UniProt Q9Y2V7),0.006 (inactive)
5,CORO7 (UniProt P57737),-0.062 (inactive)
6,DHFR (UniProt P00374),0.028 (inactive)
7,CHMP4A isoform 2 (UniProt Q9BY43),0.041 (inactive)
8,DDX39A (UniProt O00148),0.009 (inactive)
9,DCTN1 isoform 4 (UniProt Q14203),0.051 (inactive)
10,CMBL (UniProt Q96DG6),0.03 (inactive)
11,DBF4 (UniProt Q9UBU7),-0.029 (inactive)
12,DHRS11 (UniProt Q6UWP2),-0.022 (inactive)
13,DDX54 isoform 2 (UniProt Q8TDD1),-0.089 (inactive)
14,CNTN4 (UniProt Q8IWV2),-0.022 (inactive)
15,CSTF2 (UniProt P33240),0.008 (inactive)
